This is part of a sample that, as a whole, favours compounds with a hit. Of some 83,000 tested, about 20% had one in any assay.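 Single-concentration screen, 48 h exposure, 96-well plates. Endpoint: percent growth. Below 10 = active.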 Values without a mark were called inactive. Active and inactive are the calls of the source.

The source of these data is PubChem BioAssay (NCI).

What all share (experiment): NCI-60 one-dose screen, 48 h (100 = growth as untreated, 0 = no growth, -100 = all killed)
For one assay, the system named is NCI-H23 lung. Particulars: 10 µM unless noted.
A further assay relates to NCI-H226 lung. Particulars: 10 µM unless noted.
The subject of the next assay is NCI-H322M lung. Particulars: 10 µM unless noted.
The next assay concerns HOP-62 NSCLC. Particulars: 10 µM unless noted.
The subject of the next assay is NCI-H460 lung. Particulars: 10 µM unless noted.
The next assay concerns A549/ATCC NSCLC. Particulars: 10 µM unless noted.
Another assay deals with 786-0 renal. Particulars: 10 µM unless noted.
In the next assay the test system is COLO 205 colon. Particulars: 10 µM unless noted.
A further assay relates to DU-145 prostate. Particulars: 10 µM unless noted.
In the next assay the test system is K-562 leukemia. Particulars: 10 µM unless noted.
A further assay relates to MALME-3M melanoma. Particulars: 10 µM unless noted.
For a further assay, the system named is MDA-MB-231 breast. Particulars: 10 µM unless noted.
The test system of another assay is RXF 393 renal. Particulars: 10 µM unless noted.
The test system of the next assay is SF-268 CNS. Particulars: 10 µM unless noted.
In the next assay the test system is SF-295 CNS. Particulars: 10 µM unless noted.
The next assay deals with SF-539 CNS. Particulars: 10 µM unless noted.
In another assay the test system is UACC-257 melanoma. Particulars: 10 µM unless noted.
In another assay the test system is HOP-92 NSCLC. Particulars: 10 µM.
For another assay, the system named is NCI-H522 lung. Particulars: 10 µM unless noted.
A further assay relates to M14 melanoma. Particulars: 10 µM unless noted.

With `CC1(C)[C@@H](O)CC[C@]2(C)[C@H]3CC[C@@H]4[C@H]5[C@H](C(=O)/C=C\c6ccc([N+](=O)[O-])cc6)CC[C@]5(O)CC[C@@]4(C)[C@]3(C)CC[C@@H]12`, the growth with NCI-H23 lung was 50.2%; with NCI-H226 lung it was -2.45% (active); in the assay with NCI-H322M lung it was 90.8%; in the assay with HOP-62 NSCLC, 86.9%; in the assay with NCI-H460 lung, 51.8%; in the assay with A549/ATCC NSCLC it was 61.8%. The growth with 786-0 renal is 56.8%; in the assay on COLO 205 colon, 106%; in the assay with DU-145 prostate, 58%; with K-562 leukemia, 27.3%; in the assay on MALME-3M melanoma, 66.6%; with MDA-MB-231 breast, 46.2%. The growth in the assay with RXF 393 renal was -7.82% (active); with SF-268 CNS, 63.9%; with SF-295 CNS it was 79.5%; in the assay on SF-539 CNS, 51.8%; in the assay on UACC-257 melanoma, 70.3%.
For `COc1cc(/C=C/C(=O)c2ccc(NC(=O)CSc3nnc(-c4ccc(-c5nc6ccc(Cl)cc6[nH]5)cc4)o3)cc2)cc(OC)c1OC`, the growth with NCI-H23 lung was 101%; with NCI-H322M lung, 99.6%; in the assay with HOP-62 NSCLC, 89.8%; in the assay with NCI-H460 lung, 98.7%; with HOP-92 NSCLC, 115%; in the assay on NCI-H522 lung, 76.1%. Moreover, the growth is 99.5% with A549/ATCC NSCLC; 109% with 786-0 renal; 106% with COLO 205 colon; 94% with DU-145 prostate; 60.1% with K-562 leukemia; 95.5% with MALME-3M melanoma. In addition, the growth is 79.1% in the assay on MDA-MB-231 breast; 84.1% with RXF 393 renal; 91.8% in the assay with SF-268 CNS; 95.6% with SF-295 CNS; 94.2% in the assay on SF-539 CNS; 88.1% in the assay on UACC-257 melanoma.
Consider `CC(=O)c1ccc(Nc2nc(SCC(C)C)nc(-c3ccccc3)c2C#N)cc1`, for which the growth in the assay with NCI-H226 lung was 55.5%; with NCI-H322M lung, 94.9%; with HOP-62 NSCLC, 25.9%; in the assay with NCI-H460 lung, 105%; in the assay on NCI-H522 lung it was 87.3%; in the assay with A549/ATCC NSCLC, 101%. Moreover, the growth with 786-0 renal is 53.9%; with COLO 205 colon it was 119%; with DU-145 prostate it was 107%; with K-562 leukemia, 95.4%; in the assay with MALME-3M melanoma, 94.9%; in the assay on MDA-MB-231 breast it was 73.5%. For the same compound, the growth in the assay with RXF 393 renal was -1.29% (active); with SF-268 CNS it was 72%; with SF-295 CNS, 17%; in the assay with SF-539 CNS, 63.9%; with UACC-257 melanoma, 105%; in the assay on M14 melanoma it was 103%.
On to `Cc1ccc(-c2cc3nc(C(Cl)Cl)nc(C)n3n2)cc1`, for which the growth in the assay on NCI-H226 lung is 94.6%; in the assay with NCI-H322M lung it was 101%; with HOP-62 NSCLC, 92.1%; in the assay with NCI-H460 lung, 95.1%; with HOP-92 NSCLC, 110%; in the assay with NCI-H522 lung it was 104%. Moreover, the growth is 108% in the assay on A549/ATCC NSCLC; 104% in the assay on 786-0 renal; 96.8% in the assay with DU-145 prostate; 112% in the assay on K-562 leukemia; 105% with MALME-3M melanoma; 87% in the assay on MDA-MB-231 breast. The growth is 118% in the assay with RXF 393 renal; 106% in the assay on SF-268 CNS; 108% in the assay with SF-295 CNS; 97.8% with SF-539 CNS; 112% in the assay on UACC-257 melanoma; 106% in the assay on M14 melanoma.
Regarding `Cn1cc(-c2cc(N)n3nc(-c4cn(C)c5ccccc45)cc3n2)c2ccccc21`, the growth in the assay with NCI-H226 lung is 113%; in the assay on NCI-H322M lung it was 98.5%; with HOP-62 NSCLC, 108%; in the assay with NCI-H460 lung, 93.3%; in the assay with HOP-92 NSCLC it was 88.8%; in the assay with NCI-H522 lung, 109%. Moreover, the growth was 75.8% with A549/ATCC NSCLC; 63.7% with 786-0 renal; 123% in the assay on COLO 205 colon; 88.1% in the assay on DU-145 prostate; 7.81% (active) in the assay with K-562 leukemia; 84% in the assay on MALME-3M melanoma. In addition, the growth in the assay on MDA-MB-231 breast is 76.4%; in the assay with RXF 393 renal, 95.6%; with SF-268 CNS, 100%; with SF-295 CNS, 95.9%; in the assay on SF-539 CNS, 84.1%; in the assay on UACC-257 melanoma, 107%. Besides, the growth with M14 melanoma is 32.1%.
As to `COc1cccc(N2CCN(c3ncnc4c3[nH]c3ccc(F)cc34)C[C@H]2C)c1`, the growth in the assay with NCI-H226 lung is 33.5%; in the assay with NCI-H322M lung it was 89.6%; in the assay with HOP-62 NSCLC, 56.6%; in the assay with NCI-H460 lung, 66.3%; with HOP-92 NSCLC, 53.3%; in the assay with NCI-H522 lung it was 33.1%. For the same compound, the growth was 61% in the assay with A549/ATCC NSCLC; 71.4% in the assay on 786-0 renal; 61.4% with COLO 205 colon; 81.5% with DU-145 prostate; 26.6% with K-562 leukemia; 48.2% in the assay with MALME-3M melanoma. Also, the growth in the assay on MDA-MB-231 breast was 64.3%; with RXF 393 renal, 88%; in the assay on SF-268 CNS, 84.5%; in the assay with SF-295 CNS, 31.8%; with SF-539 CNS, 69.6%; with UACC-257 melanoma, 15.4%. In the assay on M14 melanoma, the growth is 41.7%.
On to `CCCC(=O)NC(c1cccnc1)c1cc(C(C)(C)C)c2cccnc2c1O` (stereo unspecified), for which the growth was 33.6% in the assay on NCI-H322M lung; 25.9% with HOP-62 NSCLC; 3.55% (active) with NCI-H460 lung; 50.5% with HOP-92 NSCLC; 7.22% (active) with NCI-H522 lung; 18.2% in the assay on A549/ATCC NSCLC. Also, the growth in the assay with 786-0 renal was 2.54% (active); in the assay on COLO 205 colon, 20.3%; in the assay with DU-145 prostate, 31.8%; in the assay on K-562 leukemia, 12.5%; with MALME-3M melanoma it was 25%; in the assay with MDA-MB-231 breast, 34.6%. Besides, the growth was 53.6% in the assay with RXF 393 renal; 24.2% with SF-268 CNS; 17% in the assay with SF-295 CNS; 13.4% with SF-539 CNS; 4.98% (active) with UACC-257 melanoma; 3.19% (active) in the assay with M14 melanoma.
As for `COc1ccc(-c2nc3ccc(-c4nnc(SCC(=O)Nc5ccc(C(=O)/C=C/c6ccc(Cl)cc6)cc5)o4)cc3[nH]2)cc1`, the growth was 94.1% with NCI-H226 lung; 100% in the assay on NCI-H322M lung; 99.5% in the assay with HOP-62 NSCLC; 104% with NCI-H460 lung; 95% in the assay with HOP-92 NSCLC; 95.3% with NCI-H522 lung. In addition, the growth is 105% in the assay on A549/ATCC NSCLC; 99.1% in the assay with 786-0 renal; 117% in the assay with COLO 205 colon; 104% with DU-145 prostate; 93.9% in the assay on K-562 leukemia; 96.1% in the assay with MALME-3M melanoma. Besides, the growth in the assay on MDA-MB-231 breast was 94.8%; in the assay on RXF 393 renal it was 98.2%; in the assay with SF-268 CNS it was 94.9%; in the assay on SF-295 CNS it was 95.9%; in the assay on SF-539 CNS it was 87.1%; in the assay with UACC-257 melanoma, 107%. In the assay with M14 melanoma, the growth was 105%.
